High-throughput results as filed in PubChem.
FBW7 act = FBW7 E3 ligase activators, primary screen, biochemical, AlphaScreen, human. F-box/WD repeat-containing protein 7 (Homo sapiens), Q969H0. AlphaScreen FBW7–phospho-cyclin E peptide binding, activator screen. normalized activity (activation), % at 26.1 µM. 650,000 compounds, 0.13% hits; in the data active = normalized activity above about 1.9%;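 note: purified mutant Fbw7 with reduced substrate affinity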
TEAD-YAP block = TEAD-YAP interaction inhibition, primary screen, TEAD-YAP interaction inhibitor project, luminescence, HEK-TIYL cells; TEAD-Gal4/YAP UAS-luciferase luminescence; inhibition, % at 9.12 µM; 640,000 compounds, 1.4% hits; in the data active = inhibition above about 32%
GPR151 ag = activators of human GPR151, primary screen, cell-based, PathHunter beta-arrestin, luminescence; AID 1508602, 2020; G-protein coupled receptor 151 (Homo sapiens), Q8TDV0; activation, % at 11.2 µM; PathHunter beta-arrestin GPR151 cells; 650,000 compounds, 1% hits; in the data active = activation above about 4.9%
MITF primary = MITF inhibitors, primary screen, biochemical, AlphaScreen, human; Microphthalmia-associated transcription factor (Homo sapiens), O75030; AlphaScreen MITF homodimerization, bead proximity signal; inhibition, % at 2.6 µM; 650,000 compounds, 0.91% hits; AID 1259374, 2018; in the data active = inhibition above about 50%
GPR151 confirm = GPR151 activators, triplicate retest, confirmation, cell-based, PathHunter beta-arrestin, luminescence; GPR151 PathHunter beta-arrestin cells, 90 min; % of EA-reagent control over plate median; shares compounds with GPR151 ag; activation, % at 11.2 µM; 6,700 tested, under 10 active;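 active = mean percent activation across replicates above the confirmation screen cutoff of 4.91%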
GPR119 counter = GPR119 activators in beta-arrestin cells, counter-screen for GPR151 activator project, cell-based, PathHunter beta-arrestin, luminescence, triplicate | 6,700 compounds, 0.3% hits | AID 1508611, 2020 | 90 min; 0 = compound-well median, 100 = enzyme-acceptor control | activation, % at 11.2 µM | shares compounds with GPR151 ag;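 active = mean percent activation in the counterscreen above 29.09%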;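 note: counterscreen on off-target GPR119 to flag nonselective hits from the GPR151 activator screen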
Target sequence (Q8TDV5 whole entry, looked up): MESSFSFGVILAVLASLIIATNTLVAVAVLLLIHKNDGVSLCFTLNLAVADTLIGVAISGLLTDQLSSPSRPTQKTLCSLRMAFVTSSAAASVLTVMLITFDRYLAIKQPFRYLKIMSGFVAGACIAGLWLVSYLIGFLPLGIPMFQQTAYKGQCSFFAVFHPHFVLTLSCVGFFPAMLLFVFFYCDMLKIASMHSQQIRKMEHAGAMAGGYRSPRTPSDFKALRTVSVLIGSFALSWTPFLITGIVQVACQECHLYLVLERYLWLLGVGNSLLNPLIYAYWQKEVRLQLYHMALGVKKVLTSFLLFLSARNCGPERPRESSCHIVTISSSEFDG
Each line names hits and unclear results; the compound was inactive in the other large screens (follow-up assays come after a bar, where shown); ! = not active in a repeat. Shown are actives, neighbours in structure and some others; about 3.4% of the full set was active somewhere.

O=C(COC(=O)c1ccc2ccccc2n1)c1ccccc1	none
CCOc1c(Br)cc(C2C(C(=O)N3CCOCC3)=C(C)NC3=C2C(=O)CCC3)cc1OC (centres undefined)	GPR151 ag 6.2 | GPR151 confirm inactive | GPR119 counter inactive
O=C(Cc1ccc(F)cc1)Nc1cc(Nc2ccccc2-c2nn[nH]n2)c(C(F)(F)F)cn1	none
COc1ccc(CCNc2cc(N3CCCC3CO)ncn2)cc1 (centres undefined)	GPR151 ag 14 | GPR151 confirm inactive | GPR119 counter inactive
COc1cc(/C=N/NC(=O)COc2cc(C(C)C)ccc2C)cc(OC)c1O	none
Cc1ccc(NC(=O)c2sc3cc(C)ccc3c2Cl)cc1	none
CCOC(=O)C1=C(C)Nc2nnnn2C1c1cccc(O)c1 (centres undefined)	GPR151 ag 13 | GPR151 confirm inactive | GPR119 counter inactive
O=C(Nc1ccc(Oc2ccccc2)cc1)Nc1cccc([N+](=O)[O-])c1	GPR151 ag 7.0 | GPR151 confirm inactive | GPR119 counter inactive
O=C(CSc1ncnc2ccccc12)Nc1ccc(S(=O)(=O)N2CCCCC2)cc1	none
O=C(NCc1nc2ccccc2[nH]1)c1ccc2nc(Nc3ccc4ncccc4c3)sc2c1	GPR151 ag 6.3 | GPR151 confirm inactive | GPR119 counter inactive
COCCNC(=O)C1CCCN(S(=O)(=O)c2c(C)noc2/C=C/c2cccs2)C1 (centres undefined)	GPR151 ag 5.3 | GPR151 confirm inactive | GPR119 counter inactive
CC(N)(Cc1ccc(O)cc1)C(=O)O (centres undefined)	GPR151 ag 5.2! | GPR151 confirm inactive | GPR119 counter inactive
CNC(=O)C(=O)NCC(c1ccco1)S(=O)(=O)c1ccc(Cl)cc1 (centres undefined)	GPR151 ag 5.2 | GPR151 confirm inactive | GPR119 counter inactive
CCC(=O)Nc1ccc(Oc2ccc3c(c2)C(=O)NC3=O)cc1	none
CNC(=O)c1cc2cc(Br)cc(Br)c2oc1=O	none
Cc1cc(S(=O)(=O)N2CCOCC2)ccc1Br	none
O=C(NN1CCN(Cc2ccccc2)CC1)c1ccc(Cl)cc1Cl	none
Cc1cccc(-n2c(O)c(/C=N/n3cnnc3)c(=O)[nH]c2=O)c1	GPR151 ag 5.3 | GPR151 confirm inactive | GPR119 counter inactive
CCC(C)(C)c1ccc(OCCCCN2C(=O)c3ccccc3C2=O)c(C(C)(C)CC)c1	none
O=C(/C=C/c1cccc(Cl)c1)NCc1ccc(F)cc1	none
Cc1ccc(-c2nc(N)sc2CC(=O)OCC(=O)NCc2ccco2)cc1	none
CCCn1ncc(CN2CCC(n3nccc3NC(=O)CCc3ccccc3)CC2)c1C	GPR151 ag 6.6 | GPR151 confirm inactive | GPR119 counter inactive
C#CCSc1nsc(NC(=O)Nc2cccc(F)c2)n1	TEAD-YAP block 36, GPR151 ag 7.1 | GPR151 confirm inactive | GPR119 counter inactive
Cc1cccc(-n2cc(-c3ccccc3)c3c(NCCc4ccccc4)ncnc32)c1	GPR151 ag 6.0 | GPR151 confirm inactive | GPR119 counter inactive
CC1(C)CC(N2CCOCC2)=CC(=[N+]2CCOCC2)C1	none
CN(C)CCCN1c2ccccc2CCc2ccc(Cl)cc21	GPR151 ag 10! | GPR151 confirm inactive | GPR119 counter inactive
Cc1cnc(Nc2nccc3ccccc23)nc1Nc1ccc2c(c1)OCO2	none
CCOC(=O)C1=C(N)N(c2ccc(Br)cc2)C2=C(C(=O)CC(C)(C)C2)C1c1cccs1 (centres undefined)	none
CCCCCCCCCCCCCc1ccco1	GPR151 ag 7.1 | GPR151 confirm inactive | GPR119 counter inactive
CCN(CC)c1ccc(C(=O)Nc2sc3c(c2C#N)CCCC3)cc1	none
O=C(c1ccco1)N1CCc2ccc(NC(=O)C3(c4ccccc4)CCOCC3)cc21	GPR151 ag 8.4 | GPR151 confirm inactive | GPR119 counter inactive
CCN(CC)C(=O)C1CCCN(Cc2ccc(C(C)C)cc2)C1 (centres undefined)	none
CCOC(=O)c1cc2c(=O)n3ccccc3nc2n(Cc2ccccc2)c1=NC(C)=O	none
Cc1ccc(C(=O)C2=C(O)C(=O)N(CCN3CCOCC3)C2c2ccccn2)o1 (centres undefined)	GPR151 ag 7.9 | GPR151 confirm inactive | GPR119 counter inactive
O=C(Nc1ccc(Cl)cc1)C1c2cccc[n+]2CC(=O)N1c1ccc(O)cc1 (centres undefined)	none
COc1ccc(S(=O)(=O)N2CCN(c3cccc(Cl)c3Cl)CC2)cc1OC	GPR151 ag 8.3 | GPR151 confirm inactive | GPR119 counter inactive
O=C(CCC(=O)OCC(=O)c1ccc(Cl)c(Cl)c1)Nc1ccccc1	GPR151 ag 5.5 | GPR151 confirm inactive | GPR119 counter inactive
COc1ccc(NC(C)C(=O)N/N=C(\C)c2ccc(OC)cc2)cc1 (centres undefined)	none
Cn1ncc2c(NCCCN3CCOCC3)ncnc21	none
Cc1nc2ccccc2n1CCNS(=O)(=O)c1ccc(F)cc1	GPR151 ag 6.4 | GPR151 confirm inactive | GPR119 counter inactive
CC1=C/C(=C\c2c(O)[nH]c(=O)[nH]c2=O)C(C)=N1	none
Cc1nc2c(C(=O)NCC3CCCO3)cnn2c(C)c1Cc1c(F)cccc1Cl (centres undefined)	none
N#C/C(=C(/O)CSc1nnc(-c2ccccc2F)n1N)c1nc2ccccc2[nH]1	none
CC(C)(C)C1=NN(CC(=O)Nc2nccs2)C(=O)c2cc3ccccc3n2C1	GPR151 ag 6.1 | GPR151 confirm inactive | GPR119 counter inactive
COC(=O)CN1C(=O)C(C)(C)Oc2ccc(C(=O)Nc3ccc(F)c(Cl)c3)cc21	none
Cc1ccc(NC(=O)c2ccccc2NC(=O)c2ccc(S(=O)(=O)N3CCc4ccccc43)cc2)c(C(=O)c2ccccc2)c1	GPR151 ag 8.7 | GPR151 confirm inactive | GPR119 counter inactive
O=C(Nc1ccc([N+](=O)[O-])cc1)c1ccc(N2C(=O)c3ccc([N+](=O)[O-])cc3C2=O)cc1	none
Cc1nnc(NC(=O)CSc2nnc(NC(=O)c3ccccc3I)s2)s1	none
O=C(Oc1ccc(OC(=O)c2ccncc2)cc1)c1ccncc1	GPR151 ag 10.2 | GPR151 confirm inactive | GPR119 counter inactive
COc1ccc(OC)c(S(=O)(=O)N2CCN(CC(=O)c3ccco3)CC2)c1	GPR151 ag 6.8 | GPR151 confirm inactive | GPR119 counter inactive
COCCCNC(=O)CN(c1cc(Cl)ccc1Cl)S(C)(=O)=O	GPR151 ag 11 | GPR151 confirm inactive | GPR119 counter inactive
